Each structure is given as a SMILES string. “And” between values parts separate entries of the source, which are not always exact repeats. Equal values may be shown once. Results filed as inconclusive are left out. The source holds several records for some structures; these can differ, active in one and inactive in another. The source made the active and inactive calls. Unless noted, calls follow the shape of the dose curve; as a rule, active = well fitted curve in the direction sought with a large enough effect; inconclusive = small, poorly fitted or top-dose-only effect, or another doubt; inactive = no such curve, though single readings can be large; an effect the other way counts as inactive or inconclusive.

This passage reports Potency and outcome results from PubChem BioAssay (NCATS).

Experiment [1] in a line: Natriuretic polypeptide receptor (hNpr1) antagonism - Pilot counterscreen GloSensor control cell line (AID 1347045; calls by dose curve; also: series mostly up to about 38 µM). The method in brief:
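HEK293 cGMP GloSensor cells preloaded 2 h with 2% GloSensor reagent, then compound 30 min before baseline luminescence read. Stimulated with 50 uM sodium nitroprusside, 20 min at room temperature, then read again; counterscreen for Npr1 antagonism.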
(A counterscreen serves to expose hits that act by an unwanted route or on another target.)

The target in experiment [2] is Atrial natriuretic peptide receptor 1 (Homo sapiens) (UniProt P16066). The experiment is described as follows: Natriuretic polypeptide receptor (hNpr1) antagonism - Pilot screen (AID 1347049; calls by dose curve;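 also: agonist-evoked cGMP luminescence read 20 min after hNppA addition; series mostly up to about 58 µM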). A digest of the protocol:
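HEK293 cells co-expressing hNpr1 and the GloSensor pGS-40F cGMP luciferase sensor were preloaded with 2% GloSensor reagent for 2 h. Compounds were added for 30 min at room temperature, then cells were stimulated with 0.1 nM hNppA for 20 min before luminescence readout.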

The target of experiment [3] is Atrial natriuretic peptide receptor 2 (Homo sapiens) (UniProt P20594). The experiment can be described thus: Natriuretic polypeptide receptor (hNpr2) antagonism - Pilot subtype selectivity assay (AID 1347050; calls by dose curve). A digest of the protocol: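 cGMP-sensor HEK293/hNpr2 cells; 2% GloSensor reagent 2 h RT; compounds 30 min; baseline luminescence read; 1 nM hNppC agonist 20 min RT; final luminescence read by CCD camera. Antagonism = reduced post-agonist signal.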

A short description of experiment [4]: NS1 protein of Zika virus - qHTS assay to identify small molecule inhibitors in human HEK 293 cells (AID 1347053). Also: nearly all actives have a fitted effect of over 55% in size. Also: potency is read from the fitted curve at half-maximal effect. The method in brief:
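HEK 293 cells, seeded 20 h at 37 C, were pretreated with compound 1 h, then infected with ZIKV MR766 (MOI = 0.5) for 24 h. NS1 was read by TR-FRET with two anti-NS1 antibodies, normalized to uninfected and infected wells.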
(In general: In qHTS, concentration-response curves come from the screen itself.)

In experiment [5] the target is T1, Tyrosine-protein phosphatase non-receptor type substrate 1 (Homo sapiens) + Leukocyte surface antigen CD47 (Homo sapiens) (UniProt P78324+Q08722). The experiment can be described thus: CD47-SIRPalpha protein protein interaction - Alpha assay qHTS validation (AID 1347059).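 Also: bead proximity luminescence from CD47 binding SIRPalpha after compound preincubation with SIRPalpha.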 A digest of the protocol:
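Soluble extracellular domains: Avi-tag biotinylated SIRPalpha (25 nM) preincubated 30 min RT with compound, then 6His-CD47 (12.5 nM) 30 min; Ni-NTA acceptor and streptavidin donor beads (10 ug/mL) 30 min, AlphaScreen read. PBS pH 7.4, 0.05% IGEPAL.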

In experiment [6] the target is Parathyroid hormone/parathyroid hormone-related peptide receptor (Homo sapiens) (UniProt Q03431). The experiment is described as follows: qHTS for PTHR1 Agonists: Optimization Screen against the NCGC LOPAC library (AID 1347079).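 Also: GloSensor cAMP luminescence in HEK-293 GP2 cells expressing human PTHR1 with IBMX.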 A digest of the protocol: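 Agonist readout: GloSensor cAMP luminescence, read after 15 min at room temperature. HEK-293-derived GP2 line carries PTHR1; compounds tested as a titration for 1 hr at 37C in presence of IBMX. M-PTH (1-15) served as control.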

Experiment [7] is described as follows: qHTS of pediatric cancer cell lines to identify multiple opportunities for drug repurposing: Primary screen for DAOY cells (AID 1347090). Also: nearly all actives have a fitted effect of over 55% in size. Also: potency is read from the fitted curve at half-maximal effect. A digest of the protocol:
(§1)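 Eight- or eleven-point concentration series, 48 h treatment at 37 degrees C in growth media; readout CellTiter-Glo luminescence. Potency and efficacy were taken from the concentration-response curves.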

The target of experiment [8] is T1, Tyrosine-protein phosphatase non-receptor type substrate 1 (Homo sapiens) + Leukocyte surface antigen CD47 (Homo sapiens). The experiment can be described thus: CD47-SIRPalpha protein protein interaction - HTRF assay qHTS validation (AID 1347058; active = well fitted curve in the direction sought with a large enough effect in the signal ratio, not every such curve was filed as active; the % refers to the signal ratio; also: series mostly up to about 38 µM). The method in brief: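 TR-FRET read (Ch1/Ch2 ratio) of soluble extracellular CD47 and Avi-biotinylated SIRPalpha domains in PBS pH 7.4 with 0.05% IGEPAL; 7-point compound titration. Sequential 30 min room-temperature steps; non-biotinylated SIRPalpha as control inhibitor.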
A general note: In TR-FRET formats the signal depends on donor and acceptor labels being close together.

Experiment [9] is described as follows: qHTS of pediatric cancer cell lines to identify multiple opportunities for drug repurposing: Primary screen for TC32 cells (AID 1347089). Also: nearly all actives have a fitted effect of over 60% in size. Also: potency is read from the fitted curve at half-maximal effect. A digest of the protocol:
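Measured quantity: luminescence from CellTiter-Glo, reflecting metabolically active TC32 cells following 48 h of compound. Curves came straight from multi-point titrations, with 8 or 11 points in primary and 11 in confirmatory screening.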

A short description of experiment [10]: qHTS of pediatric cancer cell lines to identify multiple opportunities for drug repurposing: Primary screen for SJ-GBM2 cells (AID 1347091). Also: potency is read from the fitted curve at half-maximal effect. A digest of the protocol: as §1

Chain of Atrial natriuretic peptide receptor 1 (Homo sapiens) (P16066 whole entry, looked up): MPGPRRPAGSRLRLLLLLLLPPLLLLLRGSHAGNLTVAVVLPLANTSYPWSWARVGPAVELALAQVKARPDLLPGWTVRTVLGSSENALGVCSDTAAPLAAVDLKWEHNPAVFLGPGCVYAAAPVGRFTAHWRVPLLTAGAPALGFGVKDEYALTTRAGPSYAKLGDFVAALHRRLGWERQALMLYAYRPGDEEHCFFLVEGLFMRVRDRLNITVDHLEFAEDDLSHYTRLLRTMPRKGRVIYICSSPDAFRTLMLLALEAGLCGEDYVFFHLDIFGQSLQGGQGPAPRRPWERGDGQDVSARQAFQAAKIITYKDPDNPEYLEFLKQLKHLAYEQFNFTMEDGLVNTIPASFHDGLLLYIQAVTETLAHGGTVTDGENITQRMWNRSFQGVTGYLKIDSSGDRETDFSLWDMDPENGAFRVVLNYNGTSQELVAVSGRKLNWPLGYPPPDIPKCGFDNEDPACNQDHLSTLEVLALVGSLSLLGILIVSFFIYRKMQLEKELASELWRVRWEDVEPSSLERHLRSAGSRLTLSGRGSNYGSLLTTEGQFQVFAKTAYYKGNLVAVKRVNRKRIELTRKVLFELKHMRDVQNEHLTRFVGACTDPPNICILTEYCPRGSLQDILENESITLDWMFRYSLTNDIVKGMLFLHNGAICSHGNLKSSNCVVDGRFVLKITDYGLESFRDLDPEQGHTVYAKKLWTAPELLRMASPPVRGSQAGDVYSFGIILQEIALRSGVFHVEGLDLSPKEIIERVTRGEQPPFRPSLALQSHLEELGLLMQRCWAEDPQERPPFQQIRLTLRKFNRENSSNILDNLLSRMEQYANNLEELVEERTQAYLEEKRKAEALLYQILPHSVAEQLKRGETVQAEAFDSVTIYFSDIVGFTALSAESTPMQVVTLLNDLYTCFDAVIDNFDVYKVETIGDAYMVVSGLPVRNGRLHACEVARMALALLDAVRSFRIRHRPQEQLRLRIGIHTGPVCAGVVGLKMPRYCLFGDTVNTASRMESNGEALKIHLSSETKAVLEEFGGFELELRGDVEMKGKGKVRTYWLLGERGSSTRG
Chain of Parathyroid hormone/parathyroid hormone-related peptide receptor (Homo sapiens) (Q03431 whole entry, looked up): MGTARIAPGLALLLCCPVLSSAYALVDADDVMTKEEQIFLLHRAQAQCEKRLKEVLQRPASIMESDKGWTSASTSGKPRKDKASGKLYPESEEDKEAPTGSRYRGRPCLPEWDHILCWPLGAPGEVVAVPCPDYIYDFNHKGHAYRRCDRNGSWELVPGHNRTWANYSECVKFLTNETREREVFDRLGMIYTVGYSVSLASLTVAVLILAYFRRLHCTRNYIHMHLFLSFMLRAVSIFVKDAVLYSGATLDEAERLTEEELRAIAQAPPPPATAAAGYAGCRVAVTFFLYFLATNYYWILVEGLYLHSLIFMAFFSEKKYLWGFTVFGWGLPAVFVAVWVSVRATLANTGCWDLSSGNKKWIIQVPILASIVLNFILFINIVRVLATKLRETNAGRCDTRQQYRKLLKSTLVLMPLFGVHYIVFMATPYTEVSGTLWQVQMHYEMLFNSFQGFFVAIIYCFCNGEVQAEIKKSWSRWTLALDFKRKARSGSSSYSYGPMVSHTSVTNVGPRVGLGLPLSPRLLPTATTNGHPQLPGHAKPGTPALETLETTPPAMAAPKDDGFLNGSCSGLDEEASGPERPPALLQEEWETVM
Chain of Atrial natriuretic peptide receptor 2 (Homo sapiens) (P20594 whole entry, looked up): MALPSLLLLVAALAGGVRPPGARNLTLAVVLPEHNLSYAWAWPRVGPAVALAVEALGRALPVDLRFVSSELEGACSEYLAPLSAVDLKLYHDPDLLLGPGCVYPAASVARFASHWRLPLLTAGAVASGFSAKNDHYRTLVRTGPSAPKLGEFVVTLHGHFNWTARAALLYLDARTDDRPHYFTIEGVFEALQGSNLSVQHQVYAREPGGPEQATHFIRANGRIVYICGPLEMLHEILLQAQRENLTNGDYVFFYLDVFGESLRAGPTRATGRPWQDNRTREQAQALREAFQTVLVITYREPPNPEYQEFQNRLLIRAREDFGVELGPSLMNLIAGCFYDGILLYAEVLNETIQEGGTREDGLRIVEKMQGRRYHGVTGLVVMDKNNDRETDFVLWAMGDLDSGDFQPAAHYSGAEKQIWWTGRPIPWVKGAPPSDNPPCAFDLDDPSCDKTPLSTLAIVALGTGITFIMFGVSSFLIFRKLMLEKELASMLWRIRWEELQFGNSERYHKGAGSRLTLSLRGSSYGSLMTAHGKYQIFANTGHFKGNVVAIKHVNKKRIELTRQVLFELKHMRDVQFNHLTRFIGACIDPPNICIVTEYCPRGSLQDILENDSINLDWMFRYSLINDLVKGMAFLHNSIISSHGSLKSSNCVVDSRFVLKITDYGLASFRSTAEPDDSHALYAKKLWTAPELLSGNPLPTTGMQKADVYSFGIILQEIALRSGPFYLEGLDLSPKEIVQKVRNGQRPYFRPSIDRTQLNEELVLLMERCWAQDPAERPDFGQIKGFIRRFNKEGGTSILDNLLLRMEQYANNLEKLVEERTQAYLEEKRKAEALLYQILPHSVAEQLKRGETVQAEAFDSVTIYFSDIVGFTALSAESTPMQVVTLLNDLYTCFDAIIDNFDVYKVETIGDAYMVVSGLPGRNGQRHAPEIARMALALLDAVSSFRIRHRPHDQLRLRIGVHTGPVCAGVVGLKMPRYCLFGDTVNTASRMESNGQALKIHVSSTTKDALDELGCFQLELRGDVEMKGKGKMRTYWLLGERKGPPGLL
T1 sequence (P78324 whole entry, looked up, the tested form may be a part): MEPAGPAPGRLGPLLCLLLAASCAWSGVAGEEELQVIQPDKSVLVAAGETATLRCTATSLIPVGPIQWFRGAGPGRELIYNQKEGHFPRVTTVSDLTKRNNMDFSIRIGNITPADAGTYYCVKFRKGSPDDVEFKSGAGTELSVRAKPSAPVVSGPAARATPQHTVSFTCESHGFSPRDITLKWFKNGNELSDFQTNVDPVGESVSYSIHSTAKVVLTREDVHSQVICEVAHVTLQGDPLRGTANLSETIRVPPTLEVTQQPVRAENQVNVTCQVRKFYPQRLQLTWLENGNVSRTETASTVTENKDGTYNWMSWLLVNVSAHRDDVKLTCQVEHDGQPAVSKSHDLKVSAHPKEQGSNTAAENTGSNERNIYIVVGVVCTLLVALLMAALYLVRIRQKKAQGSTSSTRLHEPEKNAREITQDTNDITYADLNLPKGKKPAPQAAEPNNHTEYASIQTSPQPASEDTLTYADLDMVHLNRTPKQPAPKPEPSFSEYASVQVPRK
T1 sequence (Q08722 whole entry, looked up, the tested form may be a part): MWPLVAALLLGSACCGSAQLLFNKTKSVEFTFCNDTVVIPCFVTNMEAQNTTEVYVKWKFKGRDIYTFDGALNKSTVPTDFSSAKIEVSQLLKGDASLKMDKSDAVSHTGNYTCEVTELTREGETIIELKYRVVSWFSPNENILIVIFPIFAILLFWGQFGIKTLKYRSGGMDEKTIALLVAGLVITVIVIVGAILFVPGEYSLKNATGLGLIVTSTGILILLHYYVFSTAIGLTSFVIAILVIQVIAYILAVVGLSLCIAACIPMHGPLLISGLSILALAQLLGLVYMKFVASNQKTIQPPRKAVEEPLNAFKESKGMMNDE

Regarding `Nc1nc(N)c2nc(CNc3ccc(C(=O)NC(CCC(=O)O)C(=O)O)cc3)cnc2n1` (stereo not given), the Potency entry in experiment [1], in experiment [2], in experiment [3], in experiment [4] and in experiment [7] was “inactive” throughout. In addition, the outcome in [5] and in experiment [6] was inactive.
In the case of `NC(=O)c1cccc(N)c1`, the Potency entry in [1], in experiment [2], in experiment [3], in experiment [4], in experiment [9] and in experiment [7] was “inactive” in each case. The Potency result in experiment [10] is “inactive”. Further, the outcome in experiment [8], in experiment [5] and in experiment [6] was inactive.
Turning to `O=c1cc(O)c(Cl)c[nH]1`, the Potency entry in [4] and in experiment [9] was “inactive” each time.
Turning to `O=C(N[C@H](CO)[C@H](O)c1ccc([N+](=O)[O-])cc1)C(Cl)Cl`, the Potency entry in experiment [4], in [9] and in experiment [7] was “inactive” in each case.
`CCN1CCCC1CNC(=O)c1cc(S(N)(=O)=O)ccc1OC` (stereo not given): the Potency entry in experiment [1], in [2], in [3], in [4], in [9] and in [7] was “inactive” each time. The Potency entry in [10] was “inactive”. Also, the result in [8], in [5] and in experiment [6] was inactive.
Consider `O=C(O)c1cccnc1`, for which the Potency result in experiment [4], in experiment [9] and in experiment [7] was “inactive” in each case.
In the case of `Cc1onc(-c2ccccc2Cl)c1C(=O)N[C@@H]1C(=O)N2[C@@H]1SC(C)(C)[C@@H]2C(=O)O`, the Potency result in [4], in [9] and in experiment [7] was “inactive” in each case.
As for `CCOCC(O)COc1ccc(NC(=O)CC[S+](C)C)cc1` (stereo not given), the Potency result in [4], in experiment [9], in [7] and in experiment [10] was “inactive” each time.
In the case of `CC(=O)CC(c1ccccc1)c1c(O)c2ccccc2oc1=O` (stereo not given), the Potency entry in experiment [4], in [9], in [7] and in experiment [10] was “inactive” throughout.
Consider `C#CCN[C@@H]1CCc2ccccc21`, for which the Potency result in [4], in experiment [9], in experiment [7] and in [10] was “inactive” throughout.
On to `O=C(O)c1cn(C2CC2)c2cc(N3CCNCC3)c(F)cc2c1=O`, for which the Potency entry in experiment [4], in [9], in [7] and in [10] was “inactive” each time.
With `CC(C)Cn1cnc2c(N)nc3ccccc3c21`, the Potency entry in experiment [4], in [9] and in [7] was “inactive” each time.
On to `CNNCc1ccc(C(=O)NC(C)C)cc1`, for which the Potency result in experiment [4], in [9], in [7] and in [10] was “inactive” throughout.
With `S=P(N1CC1)(N1CC1)N1CC1`, the Potency result in experiment [4], in experiment [9], in experiment [7] and in experiment [10] was “inactive” in each case.
With `CCn1cc(C(=O)O)c(=O)c2cc(F)c(N3CCN(C)CC3)cc21`, the Potency result in experiment [4], in [9], in [7] and in [10] was “inactive” throughout.
On to `COC(=O)Nc1nc2ccc(C(=O)c3ccccc3)cc2[nH]1`, for which the Potency result in experiment [4] was “inactive”. The Potency was 210 nM (active) and 3.3 µM (active) in [9]; 106 nM (active) and 1.18 µM (active) in [7].
On to `COC(=O)Nc1nc2ccc(S(=O)c3ccccc3)cc2[nH]1` (stereo not given), for which, in experiment [4], the Potency result is “inactive”. Besides, the Potency is 1.18 µM (active) in experiment [9]; 841 nM (active) and 14.8 µM (active) in experiment [7].
For the molecule `COc1nc(N)nc2c1ncn2[C@@H]1O[C@H](CO)[C@@H](O)[C@@H]1O`, the Potency entry in experiment [4], in [9], in experiment [7] and in [10] was “inactive” throughout.
For the molecule `COC(=O)Nc1nc2ccc(Sc3ccccc3)cc2[nH]1`, the Potency result in experiment [4] is “inactive”. In addition, the Potency in experiment [9] is 1.33 µM (active) and 2.62 µM (active); in [7], 1.06 µM (active); in experiment [10], 0.833 µM (active).
As for `Nc1ccc(S(=O)(=O)Nc2ccccn2)cc1`, the Potency result in experiment [4], in [9], in experiment [7] and in experiment [10] was “inactive” each time.
As to `Clc1ccccc1CN1CCc2sccc2C1`, the Potency result in [4], in [9] and in [7] was “inactive” throughout.
On to `CN1CCN(c2c(F)cc3c(=O)c(C(=O)O)cn(CCF)c3c2F)CC1`, for which the Potency result in experiment [4], in experiment [9] and in [7] was “inactive” each time.
With `Cc1ccnc2c1NC(=O)c1cccnc1N2C1CC1`, the Potency entry in [4], in [9] and in experiment [7] was “inactive” in each case.
In the case of `Nc1nc(F)nc2c1ncn2[C@@H]1O[C@H](CO)[C@@H](O)[C@@H]1O`, the Potency result in experiment [4] is “inactive and 2.09 µM (active)”; in [9], 18.7 µM (active) and 2.62 µM (active); in experiment [7] it was 1.48 µM (active).
Regarding `CCc1cc(C(N)=S)ccn1`, the Potency entry in experiment [4], in experiment [9], in experiment [7] and in experiment [10] was “inactive” throughout.
For the molecule `COc1c(N2CCNC(C)C2)c(F)cc2c(=O)c(C(=O)O)cn(C3CC3)c12` (stereo not given), the Potency entry in [4], in [9] and in [7] was “inactive” throughout.
Consider `CCN(C)C(=O)Oc1cccc([C@H](C)N(C)C)c1`, for which the Potency entry in [4], in experiment [9], in experiment [7] and in [10] was “inactive” throughout.
With `CCCc1cc(C(N)=S)ccn1`, the Potency result in experiment [4], in experiment [9], in experiment [7] and in experiment [10] was “inactive” throughout.
For `OC(Cn1cncn1)(Cn1cncn1)c1ccc(F)cc1F`, the Potency entry in [4], in experiment [9], in experiment [7] and in experiment [10] was “inactive” each time.
Regarding `O=c1oc2c(O)c(O)cc3c(=O)oc4c(O)c(O)cc1c4c23`, the Potency result in experiment [4], in experiment [9] and in experiment [7] was “inactive” each time.
On to `CCC(=O)O[C@]1(C(=O)SCF)[C@H](C)C[C@H]2[C@@H]3C[C@H](F)C4=CC(=O)C=C[C@]4(C)[C@@]3(F)[C@@H](O)C[C@@]21C`, for which the Potency entry in experiment [4], in experiment [9] and in experiment [7] was “inactive” in each case.
For the molecule `NC(=O)c1cccnc1`, the Potency result in experiment [4], in experiment [9], in [7] and in [10] was “inactive” throughout.
For the molecule `CCOc1cc(N)c(Cl)cc1C(=O)NCC1CN(Cc2ccc(F)cc2)CCO1` (stereo not given), the Potency result in [4], in experiment [9], in experiment [7] and in [10] was “inactive” each time.
Take `CNS(=O)(=O)Cc1ccc2[nH]cc(CCN(C)C)c2c1`: the Potency result in experiment [4], in experiment [9], in [7] and in experiment [10] was “inactive” throughout.
On to `CC[C@H](NC(C)C)[C@H](O)c1ccc(O)c2[nH]c(=O)ccc12`, for which the Potency entry in [4], in experiment [9], in [7] and in experiment [10] was “inactive” throughout.
On to `CC(=O)Oc1ccccc1C(=O)Nc1ncc([N+](=O)[O-])s1`, for which the Potency entry in [4] and in experiment [9] was “inactive” in each case. Besides, the Potency in experiment [7] was 13.6 µM (active); in [10], 8.55 µM (active).
Regarding `CCOC(=O)c1ccc(C#Cc2ccc3c(c2)C(C)(C)CCS3)nc1`, the Potency entry in [4], in [9], in [7] and in experiment [10] was “inactive” throughout.
For `CC(C)(C#N)c1cc(Cn2cncn2)cc(C(C)(C)C#N)c1`, the Potency entry in experiment [4], in experiment [9] and in [7] was “inactive” in each case.
Consider `Nc1nc(=S)c2[nH]cnc2[nH]1`, for which the Potency result in experiment [4] is “inactive”. The Potency in [9] is 3.33 µM (active); in experiment [7] it was 2.11 µM (active) and 1.87 µM (active); in experiment [10], 0.935 µM (active).
